In ChEMBL document CHEMBL2218924, “A broad activity screen in support of a chemogenomic map for kinase signalling research and drug discovery” (Biochem J, 2013):

Assays:
[1] = molecular target: Serine/threonine-protein kinase PAK 4 (Homo sapiens) (UniProt O96013); settings: at 1 µM
[2] = molecular target: Serine/threonine-protein kinase PAK 4 (Homo sapiens) (UniProt O96013); settings: at 10 µM
[3] = molecular target: Serine/threonine-protein kinase PAK 5 (Homo sapiens) (UniProt Q9P286); settings: at 1 µM
[4] = molecular target: Serine/threonine-protein kinase PAK 5 (Homo sapiens) (UniProt Q9P286); settings: at 10 µM
[5] = molecular target: Serine/threonine-protein kinase PAK 6 (Homo sapiens) (UniProt Q9NQU5); settings: at 1 µM
[6] = molecular target: Serine/threonine-protein kinase PAK 6 (Homo sapiens) (UniProt Q9NQU5); settings: at 10 µM
[7] = molecular target: PAS domain-containing serine/threonine-protein kinase (Homo sapiens) (UniProt Q96RG2); settings: at 10 µM
[8] = molecular target: Activated CDC42 kinase 1 (Homo sapiens) (UniProt Q07912); settings: at 1 µM
[9] = molecular target: Activated CDC42 kinase 1 (Homo sapiens) (UniProt Q07912); settings: at 10 µM
[10] = molecular target: ALK tyrosine kinase receptor (Homo sapiens) (UniProt Q9UM73); settings: at 1 µM
[11] = molecular target: ALK tyrosine kinase receptor (Homo sapiens) (UniProt Q9UM73); settings: at 10 µM
[12] = molecular target: T1, Activin receptor type-1B (Homo sapiens) (UniProt P36896); settings: at 1 µM
T1 sequence (whole entry): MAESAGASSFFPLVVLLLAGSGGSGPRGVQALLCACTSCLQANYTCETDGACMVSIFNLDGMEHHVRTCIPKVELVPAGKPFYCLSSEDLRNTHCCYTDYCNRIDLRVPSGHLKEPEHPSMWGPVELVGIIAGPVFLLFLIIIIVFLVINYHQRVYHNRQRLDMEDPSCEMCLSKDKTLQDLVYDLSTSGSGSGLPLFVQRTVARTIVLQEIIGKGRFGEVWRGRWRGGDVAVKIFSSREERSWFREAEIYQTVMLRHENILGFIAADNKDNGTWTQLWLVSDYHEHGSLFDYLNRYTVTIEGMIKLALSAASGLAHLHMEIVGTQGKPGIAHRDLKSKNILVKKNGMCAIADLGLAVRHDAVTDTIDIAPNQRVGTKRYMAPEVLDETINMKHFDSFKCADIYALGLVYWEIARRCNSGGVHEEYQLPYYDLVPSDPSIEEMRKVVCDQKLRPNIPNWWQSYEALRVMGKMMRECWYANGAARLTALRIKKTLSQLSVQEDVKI

[13] = molecular target: T1, Activin receptor type-1B (Homo sapiens); settings: at 10 µM
[14] = molecular target: T2, AMP-activated protein kinase (AMPK) alpha-1/beta-1/gamma-1 (Homo sapiens) (UniProt P54619+Q9Y478+Q13131); settings: at 1 µM
[15] = molecular target: T2, AMP-activated protein kinase (AMPK) alpha-1/beta-1/gamma-1 (Homo sapiens); settings: at 10 µM
[16] = molecular target: T3, AMP-activated protein kinase, AMPK (Homo sapiens) (UniProt P54646+O43741+P54619+Q9UGJ0+Q9Y478+Q13131+Q9UGI9); settings: at 1 µM
[17] = molecular target: T3, AMP-activated protein kinase, AMPK (Homo sapiens); settings: at 10 µM
[18] = molecular target: T4, NUAK family SNF1-like kinase 1 (Homo sapiens) (UniProt O60285); settings: at 1 µM
T4 sequence (whole entry): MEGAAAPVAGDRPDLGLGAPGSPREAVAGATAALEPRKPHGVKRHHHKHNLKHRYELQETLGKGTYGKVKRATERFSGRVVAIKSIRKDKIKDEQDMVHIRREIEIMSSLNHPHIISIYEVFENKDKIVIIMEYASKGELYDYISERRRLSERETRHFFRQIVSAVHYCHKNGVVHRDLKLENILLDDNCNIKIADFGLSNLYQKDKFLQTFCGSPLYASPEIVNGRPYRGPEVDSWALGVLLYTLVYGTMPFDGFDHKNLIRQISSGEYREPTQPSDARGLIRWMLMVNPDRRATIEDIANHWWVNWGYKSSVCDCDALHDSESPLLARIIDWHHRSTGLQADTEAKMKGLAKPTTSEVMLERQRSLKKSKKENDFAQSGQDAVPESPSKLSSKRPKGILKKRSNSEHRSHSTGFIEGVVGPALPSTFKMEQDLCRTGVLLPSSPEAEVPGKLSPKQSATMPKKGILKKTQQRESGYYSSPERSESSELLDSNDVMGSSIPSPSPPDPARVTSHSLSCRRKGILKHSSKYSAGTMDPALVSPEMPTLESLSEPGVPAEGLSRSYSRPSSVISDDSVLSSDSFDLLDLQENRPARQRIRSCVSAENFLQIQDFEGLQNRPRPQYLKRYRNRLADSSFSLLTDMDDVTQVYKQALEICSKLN

[19] = molecular target: T4, NUAK family SNF1-like kinase 1 (Homo sapiens); settings: at 10 µM
[20] = molecular target: T5, Mitogen-activated protein kinase kinase kinase 5 (Homo sapiens) (UniProt Q99683); settings: at 1 µM
T5 sequence (whole entry): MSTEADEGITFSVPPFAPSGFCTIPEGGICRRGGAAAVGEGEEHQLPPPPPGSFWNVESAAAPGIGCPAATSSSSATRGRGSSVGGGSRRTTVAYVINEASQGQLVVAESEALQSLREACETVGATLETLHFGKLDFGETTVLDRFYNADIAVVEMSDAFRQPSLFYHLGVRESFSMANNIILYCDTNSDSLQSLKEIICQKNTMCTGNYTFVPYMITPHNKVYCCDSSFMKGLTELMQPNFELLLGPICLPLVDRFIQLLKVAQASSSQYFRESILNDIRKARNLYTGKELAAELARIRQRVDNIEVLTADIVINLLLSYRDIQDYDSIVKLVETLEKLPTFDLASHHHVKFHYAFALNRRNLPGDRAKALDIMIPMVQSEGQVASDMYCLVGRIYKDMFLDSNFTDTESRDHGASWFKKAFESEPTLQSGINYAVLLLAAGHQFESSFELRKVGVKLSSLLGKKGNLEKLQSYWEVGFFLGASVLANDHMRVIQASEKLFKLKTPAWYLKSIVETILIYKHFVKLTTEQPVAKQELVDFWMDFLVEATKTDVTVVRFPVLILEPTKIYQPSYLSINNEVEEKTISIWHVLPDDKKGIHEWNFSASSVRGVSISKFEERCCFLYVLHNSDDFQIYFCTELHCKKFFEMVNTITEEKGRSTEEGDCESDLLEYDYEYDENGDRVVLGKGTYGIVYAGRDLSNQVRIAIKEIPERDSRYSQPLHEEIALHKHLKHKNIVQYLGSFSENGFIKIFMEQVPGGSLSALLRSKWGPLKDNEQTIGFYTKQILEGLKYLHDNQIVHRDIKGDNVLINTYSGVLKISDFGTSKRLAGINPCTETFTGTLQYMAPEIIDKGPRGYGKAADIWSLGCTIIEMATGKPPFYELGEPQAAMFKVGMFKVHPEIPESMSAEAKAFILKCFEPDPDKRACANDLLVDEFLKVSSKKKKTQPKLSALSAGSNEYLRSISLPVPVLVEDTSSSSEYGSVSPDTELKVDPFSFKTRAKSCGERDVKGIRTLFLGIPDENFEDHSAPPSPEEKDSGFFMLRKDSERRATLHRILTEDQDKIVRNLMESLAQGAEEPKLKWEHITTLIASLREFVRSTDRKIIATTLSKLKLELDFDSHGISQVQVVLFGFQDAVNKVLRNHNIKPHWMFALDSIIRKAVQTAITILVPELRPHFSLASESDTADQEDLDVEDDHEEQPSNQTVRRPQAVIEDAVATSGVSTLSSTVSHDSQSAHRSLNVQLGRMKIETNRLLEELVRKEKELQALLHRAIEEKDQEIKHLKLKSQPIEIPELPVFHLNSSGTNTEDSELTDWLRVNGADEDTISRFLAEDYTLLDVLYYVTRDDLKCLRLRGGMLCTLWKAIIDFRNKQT

PAS domain-containing serine/threonine-protein kinase (Homo sapiens), sequence (Q96RG2 whole entry, the tested form may be a part): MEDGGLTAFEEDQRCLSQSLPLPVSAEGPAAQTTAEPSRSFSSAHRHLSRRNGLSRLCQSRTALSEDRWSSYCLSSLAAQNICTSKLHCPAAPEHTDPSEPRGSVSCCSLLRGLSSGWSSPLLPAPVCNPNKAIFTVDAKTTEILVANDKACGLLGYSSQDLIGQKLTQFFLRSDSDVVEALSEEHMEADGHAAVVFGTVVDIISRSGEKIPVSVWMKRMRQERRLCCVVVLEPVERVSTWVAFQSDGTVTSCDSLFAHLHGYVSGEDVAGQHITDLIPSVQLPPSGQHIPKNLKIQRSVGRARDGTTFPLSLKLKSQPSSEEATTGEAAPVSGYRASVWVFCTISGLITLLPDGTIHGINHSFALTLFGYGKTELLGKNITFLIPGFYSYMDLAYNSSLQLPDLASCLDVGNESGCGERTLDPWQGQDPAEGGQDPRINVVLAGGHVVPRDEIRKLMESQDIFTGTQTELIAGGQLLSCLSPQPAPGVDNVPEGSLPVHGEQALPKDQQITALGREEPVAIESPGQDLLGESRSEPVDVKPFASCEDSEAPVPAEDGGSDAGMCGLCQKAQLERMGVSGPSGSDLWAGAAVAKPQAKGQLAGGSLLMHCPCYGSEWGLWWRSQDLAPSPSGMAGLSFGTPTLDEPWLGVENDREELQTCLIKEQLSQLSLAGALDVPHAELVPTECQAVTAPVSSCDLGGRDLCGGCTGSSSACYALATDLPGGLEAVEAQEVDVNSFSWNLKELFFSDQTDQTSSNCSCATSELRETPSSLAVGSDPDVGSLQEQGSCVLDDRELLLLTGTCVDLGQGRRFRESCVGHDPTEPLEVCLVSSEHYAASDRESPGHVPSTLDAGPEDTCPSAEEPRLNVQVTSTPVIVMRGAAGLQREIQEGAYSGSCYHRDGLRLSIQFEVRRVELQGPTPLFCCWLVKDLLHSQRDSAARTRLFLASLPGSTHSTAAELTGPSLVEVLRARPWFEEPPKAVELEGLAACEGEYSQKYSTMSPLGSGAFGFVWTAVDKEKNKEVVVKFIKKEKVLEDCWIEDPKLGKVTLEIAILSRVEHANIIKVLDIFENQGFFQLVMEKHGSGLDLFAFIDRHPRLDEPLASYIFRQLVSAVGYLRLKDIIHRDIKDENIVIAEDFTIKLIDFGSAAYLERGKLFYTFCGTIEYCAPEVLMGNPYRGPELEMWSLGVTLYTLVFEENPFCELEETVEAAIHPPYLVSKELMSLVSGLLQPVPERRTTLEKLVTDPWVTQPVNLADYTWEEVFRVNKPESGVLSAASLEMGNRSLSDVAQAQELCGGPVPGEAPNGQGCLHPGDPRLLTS
Serine/threonine-protein kinase PAK 4 (Homo sapiens), sequence (O96013 whole entry, looked up): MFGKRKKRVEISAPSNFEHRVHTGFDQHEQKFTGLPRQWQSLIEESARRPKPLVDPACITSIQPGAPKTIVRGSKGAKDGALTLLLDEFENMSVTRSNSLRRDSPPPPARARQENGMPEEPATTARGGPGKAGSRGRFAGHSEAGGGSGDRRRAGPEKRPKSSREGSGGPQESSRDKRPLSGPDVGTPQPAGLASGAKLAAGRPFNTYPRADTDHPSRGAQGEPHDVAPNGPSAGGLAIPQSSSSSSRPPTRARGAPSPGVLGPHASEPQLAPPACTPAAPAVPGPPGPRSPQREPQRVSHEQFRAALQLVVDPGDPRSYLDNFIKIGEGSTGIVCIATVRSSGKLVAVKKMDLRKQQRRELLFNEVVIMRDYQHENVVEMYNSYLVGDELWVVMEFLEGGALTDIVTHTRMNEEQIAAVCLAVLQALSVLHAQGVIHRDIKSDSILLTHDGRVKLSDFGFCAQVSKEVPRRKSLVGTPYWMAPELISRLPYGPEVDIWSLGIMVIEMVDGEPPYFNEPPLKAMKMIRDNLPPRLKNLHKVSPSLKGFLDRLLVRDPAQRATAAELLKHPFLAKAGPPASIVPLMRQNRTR
Activated CDC42 kinase 1 (Homo sapiens), sequence (Q07912 whole entry, looked up): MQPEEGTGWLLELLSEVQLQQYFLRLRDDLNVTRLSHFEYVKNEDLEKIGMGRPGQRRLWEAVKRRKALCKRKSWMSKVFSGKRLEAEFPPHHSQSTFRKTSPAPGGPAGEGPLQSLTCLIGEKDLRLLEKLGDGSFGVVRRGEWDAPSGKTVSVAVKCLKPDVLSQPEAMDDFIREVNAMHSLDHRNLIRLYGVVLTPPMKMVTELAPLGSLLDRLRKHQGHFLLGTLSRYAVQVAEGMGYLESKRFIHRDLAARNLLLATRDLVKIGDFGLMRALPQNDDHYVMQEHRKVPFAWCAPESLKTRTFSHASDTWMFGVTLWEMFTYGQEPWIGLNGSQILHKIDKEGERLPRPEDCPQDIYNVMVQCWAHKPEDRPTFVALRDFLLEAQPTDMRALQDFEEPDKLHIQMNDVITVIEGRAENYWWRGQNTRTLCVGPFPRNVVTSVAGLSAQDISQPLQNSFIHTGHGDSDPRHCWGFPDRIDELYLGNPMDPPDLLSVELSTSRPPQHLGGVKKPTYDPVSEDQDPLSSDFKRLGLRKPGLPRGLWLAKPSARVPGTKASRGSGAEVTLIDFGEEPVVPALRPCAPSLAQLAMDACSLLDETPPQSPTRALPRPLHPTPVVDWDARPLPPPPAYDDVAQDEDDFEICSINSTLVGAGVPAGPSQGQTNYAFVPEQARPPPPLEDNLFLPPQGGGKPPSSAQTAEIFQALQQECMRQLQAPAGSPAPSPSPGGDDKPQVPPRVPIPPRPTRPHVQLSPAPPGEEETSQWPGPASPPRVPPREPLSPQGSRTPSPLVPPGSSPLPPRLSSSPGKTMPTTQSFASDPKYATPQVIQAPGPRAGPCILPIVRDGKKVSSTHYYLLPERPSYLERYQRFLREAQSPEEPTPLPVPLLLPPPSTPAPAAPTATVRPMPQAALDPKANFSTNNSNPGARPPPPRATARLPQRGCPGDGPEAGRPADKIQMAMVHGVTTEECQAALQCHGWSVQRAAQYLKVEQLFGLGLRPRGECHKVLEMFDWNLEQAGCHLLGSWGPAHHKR
Serine/threonine-protein kinase PAK 5 (Homo sapiens), sequence (Q9P286 whole entry, looked up): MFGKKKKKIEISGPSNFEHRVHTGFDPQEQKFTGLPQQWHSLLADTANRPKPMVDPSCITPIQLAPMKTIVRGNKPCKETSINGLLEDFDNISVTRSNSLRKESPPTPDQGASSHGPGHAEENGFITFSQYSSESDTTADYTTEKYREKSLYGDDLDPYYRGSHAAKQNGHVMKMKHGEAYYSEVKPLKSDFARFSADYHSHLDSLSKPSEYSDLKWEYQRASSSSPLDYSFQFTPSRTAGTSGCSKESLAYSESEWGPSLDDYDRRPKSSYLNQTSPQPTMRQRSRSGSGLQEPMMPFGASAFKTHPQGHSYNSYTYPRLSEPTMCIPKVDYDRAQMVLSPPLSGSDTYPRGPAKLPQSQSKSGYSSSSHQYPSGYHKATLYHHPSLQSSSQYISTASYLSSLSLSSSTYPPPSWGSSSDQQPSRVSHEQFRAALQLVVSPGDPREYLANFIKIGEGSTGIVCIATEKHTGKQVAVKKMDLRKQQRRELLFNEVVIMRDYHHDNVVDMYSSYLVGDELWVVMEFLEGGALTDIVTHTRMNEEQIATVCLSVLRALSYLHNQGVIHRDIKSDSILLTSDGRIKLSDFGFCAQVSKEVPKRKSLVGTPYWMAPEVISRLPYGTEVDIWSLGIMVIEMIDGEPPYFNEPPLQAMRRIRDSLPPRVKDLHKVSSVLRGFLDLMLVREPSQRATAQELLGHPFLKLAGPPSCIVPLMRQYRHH
Serine/threonine-protein kinase PAK 6 (Homo sapiens), sequence (Q9NQU5 whole entry, looked up, the tested form may be a part): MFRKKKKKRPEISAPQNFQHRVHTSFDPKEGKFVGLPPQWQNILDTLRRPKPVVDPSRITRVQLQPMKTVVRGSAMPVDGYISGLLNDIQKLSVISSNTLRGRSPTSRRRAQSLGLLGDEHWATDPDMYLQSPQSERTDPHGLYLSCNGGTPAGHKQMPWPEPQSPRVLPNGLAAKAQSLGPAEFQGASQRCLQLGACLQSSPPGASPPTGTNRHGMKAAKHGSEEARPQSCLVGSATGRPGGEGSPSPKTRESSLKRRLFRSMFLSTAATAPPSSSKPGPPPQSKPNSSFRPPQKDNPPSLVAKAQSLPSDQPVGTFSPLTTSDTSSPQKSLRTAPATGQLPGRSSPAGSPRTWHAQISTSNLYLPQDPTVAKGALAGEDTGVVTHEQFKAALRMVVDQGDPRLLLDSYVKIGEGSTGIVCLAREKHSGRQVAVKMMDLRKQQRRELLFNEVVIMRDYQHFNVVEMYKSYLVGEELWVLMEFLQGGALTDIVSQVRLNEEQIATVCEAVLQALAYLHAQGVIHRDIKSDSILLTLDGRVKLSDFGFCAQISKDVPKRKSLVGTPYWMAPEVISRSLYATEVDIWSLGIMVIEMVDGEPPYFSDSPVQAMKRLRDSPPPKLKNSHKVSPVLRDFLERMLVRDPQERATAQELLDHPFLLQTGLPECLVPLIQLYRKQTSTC

Structure (SMILES)	residual activity [1] [%]	residual activity [2] [%]	residual activity [3] [%]	residual activity [4] [%]	residual activity [5] [%]	residual activity [6] [%]	residual activity [7] [%]	residual activity [8] [%]	residual activity [9] [%]	residual activity [10] [%]	residual activity [11] [%]	residual activity [12] [%]	residual activity [13] [%]	residual activity [14] [%]	residual activity [15] [%]	residual activity [16] [%]	residual activity [17] [%]	residual activity [18] [%]	residual activity [19] [%]	residual activity [20] [%]
O=c1c2ccccc2[nH]c(=S)n1CCN1CCC(=C(c2ccc(F)cc2)c2ccc(F)cc2)CC1	106	99	84	47	82	41	53	83	70	81	73	149	111	101	84	97	74	90	120	106
O=Nc1c(-c2c(O)[nH]c3ccccc23)[nH]c2ccccc12	55	14	64	33	63	37	76	34	4	52	18	104	72	2	0	1	3	4	7	52
O=C1NC(=O)c2c1c1c3ccccc3[nH]c1c1[nH]c3cc(Br)ccc3c21	94	92	101	85	77	58	96	64	61	91	69	106	99	84	87	82	69	52	45	102
O=C1NC(=O)/C(=C/c2ccc3c(c2)OC(F)(F)O3)S1	102	95	80	70	81	78	37	96	70	69	77	127	102	81	66	96	70	91	87	85
CC(C)n1cnc2c(NCc3ccccc3)nc(NCCCO)nc21	97	80	108	96	95	72	98	76	58	87	64	106	111	88	87	99	90	99	83	113
CNc1cc2c(Nc3cccc(Br)c3)ncnc2cn1	88	65	97	104	101	89	57	46	11	78	72	121	116	100	80	91	86	100	80	103
CC[n+]1c(/C=C/N(C)c2ccccc2)n(-c2ccccc2)c2ccc(-c3nc4ccccc4s3)cc21	103	100	104	119	102	96	43	110	77	88	69	122	87	97	75	116	91	121	89	106
Nc1nc(Nc2ccc(S(N)(=O)=O)cc2)nn1C(=S)Nc1c(F)cccc1F	6	0	9	1	14	4	89	9	0	16	1	7	-4	-2	-1	-3	0	1	0	1
Nc1cccc(-c2cc3c(Oc4cccc(O)c4)ncnc3[nH]2)c1	63	19	87	31	86	48	101	10	-1	42	8	72	36	53	13	54	15	31	7	96
CO[C@@H]1[C@H](N(C)C(=O)c2ccccc2)C[C@H]2O[C@]1(C)n1c3ccccc3c3c4c(c5c6ccccc6n2c5c31)C(=O)NC4	64	43	52	48	49	26	0	11	-1	32	33	128	102	10	6	1	4	7	7	96
Cc1nc(-c2ccccc2)c(-c2ccncc2)o1	100	104	106	95	109	90	91	74	64	100	99	119	88	105	108	114	114	99	88	100
O=C1c2ccccc2-[n+]2ccc3c([nH]c4ccccc43)c21	90	92	82	90	102	84	119	77	55	85	83	110	114	95	94	101	93	97	83	89
